From PubChem BioAssay (EPA / NIEHS)
Activity calls are given as the source filed them. How the source made its calls: active means hit-call score of the fitted dose curve at least 0.9, where 1 is the maximum; inactive means score below 0.9.

Key:
Conditions in all cases: mRNA level, 48 h; actives raise or lower the signal
[1] = read-out: Cytochrome P450 (CYP24A1), CYP24A1 (gene 1591); experiment: LTEA_HepaRG_CYP24A1: Life Technologies and Expression Analysis (LTEA) Assay for Cytochrome P450 (CYP24A1) using HepaRG (AID 2283478)
Method in brief: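 qRT-PCR read-out: CYP24A1 transcript levels normalized to three housekeeping genes, bidirectional curve fits against 0.5% DMSO baseline. Human HepaRG cells treated 48 h with chemicals at eight concentrations from 100 uM in half-log steps.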

[2] = read-out: Cytochrome P450 (CYP1A2), CYP1A2 (gene 1544); experiment: LTEA_HepaRG_CYP1A2: Life Technologies and Expression Analysis (LTEA) Assay for Cytochrome P450 (CYP1A2) using HepaRG (AID 2283479)
Method in brief: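 HepaRG, 48 h exposure, top 100 uM, half-log 8-pt, 0.5% DMSO vehicle, duplicates. Readout: TaqMan qRT-PCR of CYP1A2 mRNA, housekeeping-normalized (ACTB/GAPDH/POLR2A). Gain/loss fit relative to DMSO baseline.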

[3] = read-out: cysteine-aspartic acid protease (CASP8), CASP8 (gene 841); experiment: LTEA_HepaRG_CASP8: Life Technologies and Expression Analysis (LTEA) Assay for cysteine-aspartic acid protease (CASP8) using HepaRG (AID 2283480)
Method in brief: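 Differentiated HepaRG cells in serum-free induction medium, 48 h exposure, eight-point half-log series from 100 uM in 0.5% DMSO, duplicates. CASP8 mRNA by qRT-PCR, normalized to ACTB, GAPDH, POLR2A; bidirectional fit versus DMSO.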

[4] = read-out: Cytochrome P450 (CYP2B6), CYP2B6 (gene 1555); experiment: LTEA_HepaRG_CYP2B6: Life Technologies and Expression Analysis (LTEA) Assay for Cytochrome P450 (CYP2B6) using HepaRG (AID 2283481)
Method in brief: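 Read-out is CYP2B6 mRNA by TaqMan qRT-PCR, normalized to three housekeeping genes and fitted bidirectionally against 0.5% DMSO baseline. Human HepaRG cells received test chemicals for 48 h, top concentration 100 uM, half-log dilutions.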

[5] = read-out: Cytochrome P450 2C19 (Homo sapiens) (UniProt P33261); experiment: LTEA_HepaRG_CYP2C19: Life Technologies and Expression Analysis (LTEA) Assay for CYP2C19 using HepaRG (AID 2283482)
Method in brief: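 HepaRG, 48 h chemical exposure, 8-pt half-log series from 100 uM in 0.5% DMSO, duplicates. Readout: CYP2C19 mRNA by TaqMan qRT-PCR, housekeeping-normalized. Bidirectional fit vs DMSO baseline; phenobarbital 1mM as induction control.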

CYP2C8 (gene 1558) = experiment: LTEA_HepaRG_CYP2C8: Life Technologies and Expression Analysis (LTEA) Assay for CYP2C8 using HepaRG (AID 2283483)
Method in brief: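 Differentiated HepaRG cells in serum-free induction medium exposed 48 h in duplicate to 8 half-log concentrations from 100 uM in 0.5% DMSO. CYP2C8 mRNA by qRT-PCR normalized to ACTB, GAPDH, POLR2A; bidirectional fit versus DMSO.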

CYP2C9 (gene 1559) = experiment: LTEA_HepaRG_CYP2C9: Life Technologies and Expression Analysis (LTEA) Assay for CYP2C9 using HepaRG (AID 2283484)
Method in brief: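 Differentiated human HepaRG cells in serum-free induction medium were exposed 48 h to chemicals in 8-point half-log series from 100 uM (0.5% DMSO), in duplicate. CYP2C9 mRNA was measured by qRT-PCR, normalized to ACTB/GAPDH/POLR2A, with bidirectional fitting versus DMSO.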

CYP2E1 (gene 1571) = experiment: LTEA_HepaRG_CYP2E1: Life Technologies and Expression Analysis (LTEA) Assay for CYP2E1 using HepaRG (AID 2283485)
Method in brief: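 Differentiated HepaRG cells were treated in duplicate for 48 h with chemicals in 0.5% DMSO, from 100 uM downward in half-log dilutions. RNA was then analysed by qRT-PCR for CYP2E1 induction or loss.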

CYP4A11 (gene 1579) = experiment: LTEA_HepaRG_CYP4A11: Life Technologies and Expression Analysis (LTEA) Assay for CYP4A11 using HepaRG (AID 2283486)
Method in brief: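 CYP4A11 transcript levels were quantified by TaqMan qRT-PCR after HepaRG human liver cells were treated for 48 hours with test chemicals (top 100 uM, half-log dilutions, 0.5% DMSO). Gain or loss of signal was fitted relative to DMSO.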

[6] = read-out: DNA damage-inducible transcript 3 (DDIT3), DDIT3 (gene 1649); experiment: LTEA_HepaRG_DDIT3: Life Technologies and Expression Analysis (LTEA) Assay for DNA damage-inducible transcript 3 (DDIT3) using HepaRG (AID 2283488)
Method in brief: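 Changes in DDIT3 transcript, in either direction relative to 0.5% DMSO vehicle, were quantified by TaqMan qRT-PCR after 48 h chemical exposure of HepaRG cells at 8 concentrations, maximum 100 uM.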

[7] = read-out: Pro-epidermal growth factor (Homo sapiens) (UniProt P01133); experiment: LTEA_HepaRG_EGF: Life Technologies and Expression Analysis (LTEA) Assay for Epidermal growth factor (EGF) using HepaRG (AID 2283489)
Method in brief: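 qRT-PCR readout of EGF transcript after 48 h chemical exposure of HepaRG cells; eight concentrations from 100 uM down in half-log steps, duplicate wells, 0.5% DMSO vehicle. Bidirectional curve fitting against DMSO baseline.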

[8] = read-out: Early growth response protein 1 (EGR1) transcription factor, EGR1 (gene 1958); experiment: LTEA_HepaRG_EGR1: Life Technologies and Expression Analysis (LTEA) Assay for Early growth response protein 1 (EGR1) transcription factor using HepaRG (AID 2283490)
Method in brief: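 Differentiated HepaRG cells in serum-free induction medium exposed 48 hours, duplicate, to 8 half-log concentrations up to 100 uM in 0.5% DMSO. EGR1 mRNA measured by TaqMan qRT-PCR, normalized to ACTB, GAPDH, POLR2A; bidirectional fit versus DMSO.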

[9] = read-out: Ezrin (EZR), EZR (gene 7430); experiment: LTEA_HepaRG_EZR: Life Technologies and Expression Analysis (LTEA) Assay for Ezrin (EZR) using HepaRG (AID 2283491)
Method in brief: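 Gain or loss of EZR mRNA is scored relative to 0.5% DMSO in human HepaRG cultures treated 48 h with test chemicals in duplicate, eight half-log concentrations from 100 uM.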

CYP3A5 (gene 1577) = experiment: LTEA_HepaRG_CYP3A5: Life Technologies and Expression Analysis (LTEA) Assay for CYP3A5 using HepaRG (AID 2283493)
Method in brief: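 mRNA induction or loss of CYP3A5 assessed in HepaRG after 48 h dosing, 100 uM top concentration, duplicate wells; TaqMan qRT-PCR with ACTB, GAPDH, POLR2A normalization; 0.5% DMSO as negative control.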

[10] = read-out: Fatty Acid-Binding Protein 1 (FABP1), FABP1 (gene 2168); experiment: LTEA_HepaRG_FABP1: Life Technologies and Expression Analysis (LTEA) Assay for Fatty Acid-Binding Protein 1 (FABP1) using HepaRG (AID 2283494)
Method in brief: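 Differentiated human HepaRG cells exposed 48 h in serum-free induction medium to eight half-log concentrations up to 100 uM (0.5% DMSO), duplicate. FABP1 mRNA by qRT-PCR, normalised to ACTB, GAPDH, POLR2A; bidirectional fitting against DMSO.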

[11] = read-out: Cytochrome P450 4A22 (Homo sapiens) (UniProt Q5TCH4); experiment: LTEA_HepaRG_CYP4A22: Life Technologies and Expression Analysis (LTEA) Assay for Cytochrome P450 4A22 (CYP4A22) using HepaRG (AID 2283495)
Method in brief: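 HepaRG, 48 h post-plating -> serum-free induction medium; dosed 48 h, duplicate, 8 conc. (100 uM top, half-log), 0.5% DMSO. Readout: CYP4A22 mRNA by qRT-PCR, ACTB/GAPDH/POLR2A normalization; gain/loss fit relative to DMSO.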

[12] = read-out: Cytochrome P450 7A1 (Homo sapiens) (UniProt P22680); experiment: LTEA_HepaRG_CYP7A1: Life Technologies and Expression Analysis (LTEA) Assay for Cytochrome P450 7A1 (CYP7A1) using HepaRG (AID 2283496)
Method in brief: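 Gene expression endpoint in human HepaRG liver cells treated for 48 h with test chemicals (up to 100 uM, 0.5% DMSO). Values come from bidirectional concentration-response fitting versus DMSO.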

[13] = read-out: Cytochrome P450 3A4 (Homo sapiens) (UniProt P08684); experiment: LTEA_HepaRG_CYP3A4: Life Technologies and Expression Analysis (LTEA) Assay for CYP3A4 using HepaRG (AID 2283487)
Method in brief: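 In a human hepatic line (HepaRG), duplicate wells were treated 48 h with up to 100 uM chemical in half-log dilutions. Endpoint: CYP3A4 mRNA induction or loss relative to 0.5% DMSO vehicle, by qRT-PCR.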

[14] = read-out: Cytochrome P450 3A7 (Homo sapiens) (UniProt P24462); experiment: LTEA_HepaRG_CYP3A7: Life Technologies and Expression Analysis (LTEA) Assay for CYP3A7 using HepaRG (AID 2283492)
Method in brief: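 CYP3A7 transcript levels were read by TaqMan qRT-PCR on Fluidigm arrays after 48 h chemical exposure of human HepaRG cells, with housekeeping-gene normalisation. Eight half-log concentrations up to 100 uM in 0.5% DMSO were tested in duplicate.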

Measured: AC50

Sequence of Cytochrome P450 2C19 (Homo sapiens) (P33261 whole entry, looked up): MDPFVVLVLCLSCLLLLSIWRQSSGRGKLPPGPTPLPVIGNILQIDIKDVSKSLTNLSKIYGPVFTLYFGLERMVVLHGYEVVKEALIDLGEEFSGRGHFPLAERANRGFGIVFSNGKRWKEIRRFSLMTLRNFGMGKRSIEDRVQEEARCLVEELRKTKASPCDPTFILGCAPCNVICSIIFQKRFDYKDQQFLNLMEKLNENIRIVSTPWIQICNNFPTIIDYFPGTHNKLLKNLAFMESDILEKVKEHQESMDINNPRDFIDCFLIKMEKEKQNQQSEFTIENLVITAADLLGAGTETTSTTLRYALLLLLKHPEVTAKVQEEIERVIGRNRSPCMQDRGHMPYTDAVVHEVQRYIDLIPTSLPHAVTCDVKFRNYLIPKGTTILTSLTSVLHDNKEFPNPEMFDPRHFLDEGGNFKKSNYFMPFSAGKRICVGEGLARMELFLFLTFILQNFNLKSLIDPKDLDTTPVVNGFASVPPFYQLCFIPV
Sequence of Cytochrome P450 3A4 (Homo sapiens) (P08684 whole entry, looked up): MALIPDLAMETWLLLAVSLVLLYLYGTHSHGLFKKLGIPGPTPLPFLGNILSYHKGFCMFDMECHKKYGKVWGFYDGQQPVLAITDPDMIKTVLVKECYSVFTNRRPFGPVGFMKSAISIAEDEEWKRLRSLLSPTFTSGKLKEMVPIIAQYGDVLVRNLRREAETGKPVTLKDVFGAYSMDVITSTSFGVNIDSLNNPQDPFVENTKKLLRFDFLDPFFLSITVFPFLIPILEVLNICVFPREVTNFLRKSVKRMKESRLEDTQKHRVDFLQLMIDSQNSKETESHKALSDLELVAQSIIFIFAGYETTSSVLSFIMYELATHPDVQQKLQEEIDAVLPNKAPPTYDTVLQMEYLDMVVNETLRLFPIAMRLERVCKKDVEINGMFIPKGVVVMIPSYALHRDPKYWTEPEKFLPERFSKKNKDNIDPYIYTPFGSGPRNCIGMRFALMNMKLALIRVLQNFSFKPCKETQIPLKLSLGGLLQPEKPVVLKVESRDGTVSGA
Sequence of Cytochrome P450 3A7 (Homo sapiens) (P24462 whole entry, looked up): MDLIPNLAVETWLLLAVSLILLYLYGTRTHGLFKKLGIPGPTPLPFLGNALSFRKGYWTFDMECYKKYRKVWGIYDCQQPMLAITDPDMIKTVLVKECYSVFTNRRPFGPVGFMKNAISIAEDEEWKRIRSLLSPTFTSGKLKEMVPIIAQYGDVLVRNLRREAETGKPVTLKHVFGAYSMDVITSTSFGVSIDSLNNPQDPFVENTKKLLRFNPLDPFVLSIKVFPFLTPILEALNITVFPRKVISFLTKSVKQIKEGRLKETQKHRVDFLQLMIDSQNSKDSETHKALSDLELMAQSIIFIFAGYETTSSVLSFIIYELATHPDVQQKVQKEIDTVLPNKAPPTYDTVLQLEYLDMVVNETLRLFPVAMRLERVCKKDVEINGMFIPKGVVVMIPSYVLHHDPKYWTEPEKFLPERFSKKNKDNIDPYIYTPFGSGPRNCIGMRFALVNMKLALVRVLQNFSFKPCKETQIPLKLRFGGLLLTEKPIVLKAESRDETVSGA

CC(C)(C)CC(C)(C)c1ccc(O)c(-n2nc3ccccc3n2)c1
inactive: [1] | [3] | CYP2C8 (gene 1558) | CYP2C9 (gene 1559) | [6] | [8] | [9] | CYP3A5 (gene 1577)
active: [2] 31.3 µM | [4] 13.1 µM | [5] 12.7 µM | CYP2E1 (gene 1571) 58.2 µM | CYP4A11 (gene 1579) 50 µM | [7] 50 µM | [10] 50 µM | [11] 50 µM | [12] 50 µM

Oc1cc2ccccc2c2ccccc12
active: [2] 22.4 µM | [12] 3.01 µM
inactive: [1] | [3] | [4] | [5] | CYP2C8 (gene 1558) | CYP2C9 (gene 1559) | CYP2E1 (gene 1571) | CYP4A11 (gene 1579) | [13] | [6] | [7] | [8] | [9] | [14] | CYP3A5 (gene 1577) | [10] | [11]

CCCCCCC(=O)O
active: [2] 50 µM
inactive: [1] | [3] | [4] | [5] | CYP2C8 (gene 1558) | CYP2C9 (gene 1559) | CYP2E1 (gene 1571) | CYP4A11 (gene 1579) | [13] | [7] | [8] | [9] | CYP3A5 (gene 1577) | [10] | [11] | [12]
